From PubChem BioAssay (NCATS) come the findings set out here.

Records with an inconclusive call do not appear. Values without a mark were called inactive. The source made the active and inactive calls. Calls follow the shape of the dose curve; as a rule, active = well fitted curve in the direction sought with a large enough effect; inconclusive = small, poorly fitted or top-dose-only effect, or another doubt; inactive = no such curve, though single readings can be large; an effect the other way counts as inactive or inconclusive.

As usually defined, the viability is a read-out of living cells in per cent, often relative to untreated cells.

The target of assay [1] is Aldehyde dehydrogenase, mitochondrial (Homo sapiens) (UniProt P05091). Nature of the assay: qHTS for Inhibitors of the Aldehyde Dehydrogenase Family (ALDH2) Primary screen (AID 2061308).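 Also: plate controls were vehicle for no effect and reference inhibitor for full effect; nearly all actives have a fitted effect of over 55% in size.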 On the technique in general: Quantitative high-throughput screening tests each substance at several concentrations.
Assay [2] addresses Retinaldehyde dehydrogenase 3 (Homo sapiens) (UniProt P47895). Nature of the assay: qHTS for Inhibitors of the Aldehyde Dehydrogenase Family (ALDH1A3) Validation screen (AID 2061312). Also: % is scaled to controls: 0 for no effect and ±100 for the full control effect; nearly all actives have a fitted effect of over 45% in size.
Assay [3] has the same target. Nature of the assay: qHTS for Inhibitors of the Aldehyde Dehydrogenase Family (ALDH1A3) Primary screen (AID 2061315).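 Also: plate controls were DMSO vehicle for no effect and reference inhibitor for full effect.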
Assay [4] in a line: BET inhibitor-based combinations targeting novel dependencies in MECOM-rearranged (r) AML: SET-2 cell line (AID 2202231). Also: nearly all actives have a fitted effect of over 35% in size. Also: potency is read from the fitted curve at half-maximal effect.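 As to viability: plate controls were DMSO treated cells for no effect and wells without cells for full effect.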 The note with it: SET-2 AML cells viability, CellTiter-Glo luminescence, 48 h; viability: stronger effect = lower value, concentration not given here. The procedure, abridged:
(§1)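 Each compound was tested at eleven concentrations on cells seeded at 500/well. After two days' incubation, ATP-based luminescence reported viability; responses relative to DMSO and blank wells yielded AUC and cell-line-centred Z-AUC.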
A general note: In ATP-based viability assays light output follows the ATP content of the culture.

The nature of assay [5]: BET inhibitor-based combinations targeting novel dependencies in MECOM-rearranged (r) AML: AML-191 cell line (AID 2202236; also: nearly all actives have a fitted effect of over 35% in size; also: potency is read from the fitted curve at half-maximal effect). In short, it runs like this:
as §1

Assay [6] can be described thus: BET inhibitor-based combinations targeting novel dependencies in MECOM-rearranged (r) AML: MV-4-11 cell line (AID 2202233). Also: nearly all actives have a fitted effect of over 45% in size. Also: potency is read from the fitted curve at half-maximal effect. In short, it runs like this:
(§2)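 First, 500 cells per well were seeded; next, drugs were pinned as 11-point doses; then plates sat 48 hr in the incubator; finally CellTiter-Glo was added and luminescence read, with AUC and Z-AUC computed.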

Assay [7] can be described thus: BET inhibitor-based combinations targeting novel dependencies in MECOM-rearranged (r) AML: HNT-34 cell line (AID 2202234). Also: potency is read from the fitted curve at half-maximal effect; nearly all actives have a fitted effect of over 35% in size. The procedure, abridged:
as §2

Assay [8] can be described thus: BET inhibitor-based combinations targeting novel dependencies in MECOM-rearranged (r) AML: UCSD-AML1 cell line (AID 2202235). Also: nearly all actives have a fitted effect of over 40% in size. Also: potency is read from the fitted curve at half-maximal effect. In short, it runs like this:
as §2

Assay [9] can be described thus: BET inhibitor-based combinations targeting novel dependencies in MECOM-rearranged (r) AML: AML-194 cell line (AID 2202237; also: nearly all actives have a fitted effect of over 40% in size; also: potency is read from the fitted curve at half-maximal effect). In short, it runs like this:
as §1

A short description of assay [10]: BET inhibitor-based combinations targeting novel dependencies in MECOM-rearranged (r) AML: OCI-AML3 cell line (AID 2202232). Also: nearly all actives have a fitted effect of over 35% in size. Also: potency is read from the fitted curve at half-maximal effect. The note with it: Potency: OCI-AML3 viability. The procedure, abridged:
as §1

Assay [11] has as its target Retinal dehydrogenase 2 (Homo sapiens) (UniProt O94788). Nature of the assay: qHTS for Inhibitors of the Aldehyde Dehydrogenase Family (ALDH1A2) Confirmation screens (AID 2061314). Also: nearly all actives have a fitted effect of over 65% in size. Also: potency is read from the fitted curve at half-maximal effect.
Assay [12] deals with Aldehyde dehydrogenase 1A1 (Homo sapiens) (UniProt P00352). Nature of the assay: qHTS for Inhibitors of the Aldehyde Dehydrogenase Family (ALDH1A1) Confirmatory screens (AID 2061316). Also: nearly all actives have a fitted effect of over 65% in size. Also: potency is read from the fitted curve at half-maximal effect.

As for `CCN(Cc1ccccc1)C(=O)Cn1c(=O)n(C)c2cnc(-c3ccccc3)nc21`, the Potency entry in [1], in assay [2] and in [3] was “inactive” throughout.
As to `COc1ccc(C(=O)CC2(O)C(=O)Nc3c(Cl)ccc(Cl)c32)cc1` (centres undefined), the Potency entry in assay [1], in [2] and in assay [3] was “inactive” throughout. Further, the values for the Potency in assay [4] and in assay [5] were 0.934 µM (active) and 1.05 µM (active), respectively.
For `Cn1ncc(Cl)c1-c1cc(C(=O)N[C@H](CN)Cc2ccc(F)c(F)c2)sc1Cl`, the Potency result in assay [1], in [2] and in assay [3] was “inactive” throughout. Moreover, the Potency in assay [4] was 20.9 µM (active); in assay [6] it was 16.6 µM (active); in assay [7] it was 16.6 µM (active); in [8], 13.2 µM (active); in assay [5], 26.3 µM (active); in assay [9], 16.6 µM (active).
Take `Cc1[nH]c2ccccc2c1CCNCc1ccc(/C=C/C(=O)NO)cc1`: the Potency result in [1] and in [2] was “inactive” in each case. Besides, the Potency in assay [4] was 0.0833 µM (active); in assay [10], 0.0661 µM (active); in assay [6] it was 0.0525 µM (active); in [7], 0.0934 µM (active); in assay [8] it was 0.0934 µM (active); in [5], 0.0833 µM (active). For the same compound, in [9], the Potency is 0.105 µM (active).
Regarding `CC(=O)Nc1sc2c(c1-c1nc3ccccc3s1)CCN(C(C)C)C2`, the Potency entry in assay [1] and in assay [3] was “inactive” throughout. Besides, the Potency in assay [11] was 28.3 µM (active).
Turning to `OCCNC1CCCc2c1[nH]c1ccc(-c3ccccc3)cc21` (centres undefined), the Potency result in assay [1], in [2] and in assay [3] was “inactive” in each case. The Potency was 11.8 µM (active) in assay [4]; 16.6 µM (active) in [10]; 14.8 µM (active) in assay [7]; 16.6 µM (active) in [5]; 13.2 µM (active) in assay [9].
As to `Cn1ncc(Cl)c1-c1cc(C(=O)NC(CN)Cc2ccc(F)c(F)c2)oc1Cl` (centres undefined), the Potency entry in assay [1], in assay [2] and in [3] was “inactive” each time. Besides, the Potency was 18.6 µM (active) in assay [10]; 11.8 µM (active) in [6]; 18.6 µM (active) in assay [7]; 13.2 µM (active) in assay [8]; 20.9 µM (active) in [5]; 18.6 µM (active) in [9].
Turning to `O=C(/C=C\n1cnc(-c2cc(C(F)(F)F)cc(C(F)(F)F)c2)n1)N1CC(F)(F)C1`, the Potency entry in assay [1], in assay [2] and in [3] was “inactive” each time. Moreover, the Potency in assay [4] was 1.66 µM (active); in [10] it was 2.63 µM (active); in assay [6] it was 1.32 µM (active); in assay [7], 5.25 µM (active); in [8], 0.934 µM (active); in assay [5], 1.32 µM (active). Besides, the Potency in assay [9] is 1.05 µM (active).
Take `O=C(Nc1ncc(Cc2ccc(C(F)(F)F)cc2)s1)c1ccc(-c2ccc([N+](=O)[O-])cc2)o1`: the Potency entry in assay [1] and in assay [3] was “inactive” throughout. In addition, in assay [11], the Potency is 22.5 µM (active).
Regarding `O=C(c1ccc(F)c(F)c1Nc1ccc(I)cc1F)N1CC(O)([C@@H]2CCCCN2)C1`, the Potency entry in [1], in assay [2] and in assay [3] was “inactive” in each case. For the same compound, the Potency in assay [7] is 0.742 µM (active); in [5], 8.33 µM (active); in assay [9] it was 7.42 µM (active).
With `O=C(NCC#CCSc1nnc(-c2cccc3ccccc23)o1)c1cccs1`, the Potency entry in [1] and in [3] was “inactive” each time. Moreover, the figures for the Potency in [11] and in assay [12] were 12.7 µM (active) and 8.96 µM (active), respectively.
Take `COC(C)(C)CCn1nc(Nc2c(C)cccc2C)c2cnc(Nc3ccc(OCCN4CCCC4)c(F)c3)nc21`: the Potency entry in [1], in assay [2] and in assay [3] was “inactive” throughout. Moreover, the Potency in [4] is 18.6 µM (active); in [10] it was 20.9 µM (active); in assay [6], 5.25 µM (active); in assay [7], 0.0661 µM (active); in assay [8], 9.34 µM (active); in assay [9] it was 14.8 µM (active).
In the case of `Cn1c(=O)c2c(ncn2CC2OCCO2)n(C)c1=O`, the Potency result in assay [1], in assay [2], in [3], in [10], in [6] and in assay [8] was “inactive” throughout. Further, the Potency result in assay [5] and in assay [9] was “inactive” throughout. Moreover, in assay [4], the viability was 103%.
Consider `NC(=O)C1CCN(c2nc(-c3ccc(N4CCCCC4)nc3)cs2)CC1`, for which the Potency entry in [1] and in assay [3] was “inactive” throughout. For the same compound, the Potency in assay [11] is 12.7 µM (active).
`O=C(N[C@H]1CCC[C@H](CO)C1)C1CCN(c2nc3cc(Cl)c(-c4ccc(Cl)cc4)cc3o2)CC1`: the Potency result in assay [1], in assay [2], in assay [3] and in assay [8] was “inactive” throughout. Besides, the Potency was 20.9 µM (active) in assay [4] and 23.5 µM (active) in assay [6].
Regarding `CNCc1ccc(C)c(NC(=O)c2ccc(Nc3nc(-c4ccccc4)c4ccccc4n3)cc2)c1`, the Potency entry in assay [1], in assay [2] and in [3] was “inactive” throughout. Moreover, the Potency was 16.6 µM (active) in assay [10], 13.2 µM (active) in [6], 20.9 µM (active) in assay [7] and 20.9 µM (active) in [5].
As to `CS(=O)(=O)N1CCN(c2nc(-c3ccc(Br)cc3)cs2)CC1`, the Potency result in assay [1], in [11] and in assay [3] was “inactive” each time.
With `Cc1ccc(NS(=O)(=O)c2cc3c(cc2N[C@@H](C)CO)NC(=O)CC3)cc1Cl`, the Potency result in assay [1], in assay [3] and in assay [12] was “inactive” each time. For the same compound, the Potency in assay [11] is 22.5 µM (active).
Regarding `C[C@H]1O[C@@H](O[C@H]2[C@@H](O)C[C@H](O[C@H]3[C@@H](O)C[C@H](O[C@H]4CC[C@@]5(C)[C@H](CC[C@@H]6[C@@H]5C[C@@H](O)[C@]5(C)[C@@H](C7=CC(=O)OC7)CC[C@]65O)C4)O[C@@H]3C)O[C@@H]2C)C[C@H](O)[C@@H]1O`, the Potency entry in assay [1], in assay [2] and in assay [3] was “inactive” throughout. The Potency in [10] is 0.118 µM (active); in assay [6], 0.105 µM (active); in [7], 0.105 µM (active); in assay [8] it was 0.132 µM (active); in assay [5], 0.132 µM (active); in assay [9], 0.118 µM (active).
